In PubChem BioAssay:

assay: plasmodial surface anion channel blockers, osmotic lysis – cell-based, P. falciparum Indochina, OD700, 18 h, primary screen (AID 1157); conditions: P. falciparum Indochina infected erythrocytes, osmotic lysis OD700, 18 h; higher = more signal, called active from +8 up or from −8 down

z-score, inactive:
Cc1cc(C)c(-c2cc([C@H](C)ON=C[C@@H](C)[C@H](OCc3ccccc3)C(C)C)on2)c(C)c1 0.195, CC(CCN1CCCCc2nc(C)c(C)cc21)=NO[C@H](C)c1cn([C@@H]2COC[C@H]2O)nn1 0.342, COC(=O)[C@H](C)NC(=O)CCC1CC(OC(=O)NCc2ccc3c(c2)OCO3)CC2(CCCC(COC(=O)NCc3ccccc3)O2)O1 (stereo partly specified) 0.272, CC(=O)OC[C@H]1O[C@H](C#CCC2CCCCC2)C=C[C@@H]1OC(C)=O 0.125, CN1CCc2nc(-c3ccccc3)c(-c3ccccc3)cc2C1 -0.021, CO[C@H]1COC(=O)CCC[C@H](C)[C@H](OC)COC(=O)CC=C[C@@H]1C -1.45, COCOc1ccc(Br)cc1C(=O)C=Cc1ccc2c(c1)OCO2 -1.11, CCN1C(=O)[C@H]2[C@H]3[C@H](O)[C@H](O)CC(=NO[C@@H](C)c4cc(-c5c(C)cc(C)cc5C)no4)[C@@H]3CC[C@H]2C1=O 0.588, C[C@@H](c1ccccc1)N1C(=O)[C@H]2[C@H]3[C@H](O)[C@H](O)CC(=NNC(=O)OCc4ccccc4)[C@@H]3CC[C@H]2C1=O 0.329, CO[C@H]1COC(=O)CCC[C@H](C)[C@@H](OC)COC(=O)CC=C[C@@H]1C -2.45, CO[C@H]1COC(=O)CC=C[C@H](C)[C@H](OC)COC(=O)[C@@H](C)NC(=O)CC=C[C@@H]1C -1.92, CC(CCN1CCCc2nc(C)c(C)cc21)=NOC[C@@H](C)[C@H](OCc1ccccc1)C(C)C -1.84, COc1ccc(COC(=O)NN=C2C[C@@H](O)[C@@H](O)[C@@H]3[C@@H]4C(=O)N([C@@H](C)c5ccccc5)C(=O)[C@@H]4CC[C@H]23)cc1 0.501, C=C(C)C(=O)OC[C@H]1CN2[C@@H](CC[C@@H](C)[C@@H]2c2ccc(Br)cc2)C(=O)O1 -0.196, O=C1[C@H]2[C@H]3[C@H](O)[C@H](O)CC(=NOC[C@@H](O)COCc4ccco4)[C@@H]3CC[C@H]2C(=O)N1Cc1ccc2c(c1)OCO2 1.01, O=C(NN=C1C[C@@H](O)[C@@H](O)[C@@H]2[C@@H]3C(=O)N(c4ccc(F)cc4F)C(=O)[C@@H]3CC[C@H]12)OCc1ccccc1 0.6, CC(=O)OC[C@H]1O[C@H](CC=NOC[C@@H](O)COCc2ccco2)C=C[C@@H]1OC(C)=O 0.515, CCN1C(C)=C(C(=O)OC)[C@@H](c2ccccc2)N2C(=O)[C@](O)(C(=O)OC)CC(C(C)=O)=C12 0.195, CC(C)CON=C1C[C@@H](O)[C@@H](O)[C@@H]2[C@@H]3C(=O)N([C@@H](C)c4ccccc4)C(=O)[C@@H]3CC[C@@H]12 0.281, COC(=O)CC=C1c2ccccc2[C@H](OC)[C@H]1C -0.0463, CC(=O)OC[C@H]1O[C@H](CC=NOC[C@@H](O)[C@H]2O[C@@H]3OC(C)(C)O[C@@H]3[C@H]2O)C=C[C@@H]1OC(C)=O 0.466, C#CCCCON=C1C[C@@H](O)[C@@H](O)[C@@H]2[C@@H]3C(=O)N(C[C@@H]4CCCO4)C(=O)[C@@H]3CC[C@H]12 0.0603, CCN1C(=O)[C@H]2[C@H]3[C@H](O)[C@H](O)CC(=NNC(=O)OCc4ccccc4)[C@H]3CC[C@H]2C1=O 0.0338, C[C@@H]1CC[C@H]2C(=O)OC(Cc3ccccc3)CN2[C@H]1c1ccc(Br)cc1 (stereo partly specified) 0.54, CC(C)=NOC(C)CN1CCCCc2nc(C)c(C)cc21 (stereo unspecified) 0.195, COC(=O)[C@@H]1CC[C@H](C)[C@@H](c2ccc(C)cc2)N1C(=O)c1ccc(C=NOC[C@@H](O)[C@H]2O[C@@H]3OC(C)(C)O[C@@H]3[C@H]2O)cc1 0.342, CCOC(=O)[C@H](Cc1ccccc1)NC(=O)CCC1CC(OC(=O)NCc2cccc3ccccc23)CC2(CCCC(COC(=O)NCCc3ccccc3OC)O2)O1 (stereo partly specified) 0.0286, CON=C[C@@H](OC)[C@H](C)C=CCC(=O)OC 0.22, O=C(NCCC[N+]1=CC=NC1c1ccccc1)N1CCCc2nc(-c3ccc(Br)cc3)ccc21 (stereo unspecified) 0.518, COc1cccc([C@H](O)Cn2cc(-c3ccc(CON=C(C)C)cc3)nn2)c1 1.54, C=CC[C@@H]1C=C[C@H](Oc2ccc(C)cc2)[C@@H](COC(=O)NCc2cccc3ccccc23)O1 0.346, COC(=O)[C@H](C)NC(=O)CCC1CC(OC(=O)NCCc2ccc(F)cc2)CC2(CCCC(COC(=O)NCCOc3ccccc3)O2)O1 (stereo partly specified) 0.199, CO[C@@H](C(C)C)[C@@H](C)C1OC(=O)CC1O (stereo partly specified) -0.121, CO[C@@H]1C=CCC(=O)N[C@@H](C)C(=O)OC[C@@H](NS(=O)(=O)c2ccc(C)cc2)[C@H](C)C=CCC(=O)OC[C@H]1C 0.109, O=C1[C@H]2[C@H]3[C@H](O)[C@H](O)CC(=NO[C@@H]4O[C@H](CO)[C@@H](O)[C@H](O)[C@H]4O)[C@@H]3CC[C@H]2C(=O)N1C1CCCCC1 0.228, CCOC(=O)[C@H](CC(C)C)NC(=O)CCC1CC(OC(=O)NCc2ccc3c(c2)OCO3)CC2(CCCC(COC(=O)NCCOc3ccccc3)O2)O1 (stereo partly specified) -0.193
